{
  "source": "PubChem BioAssay AID1345082",
  "about": "(National Center for Advancing Translational Sciences (NCATS), 2018)",
  "note": "The whole screen tested about 94,000 compounds, of which about 4,000 (4.3%) were called active. Another 29% or so got no clear call; they are omitted. The full list was thinned out, with actives kept by preference. A number with no mark means an inactive call. Calls come from the whole dose curve; as a rule, active = well fitted inhibition curve with a large enough effect; inconclusive = small, poorly fitted or top-dose-only effect; inactive = no such curve, though single readings can be large or run the other way.",
  "data": [
    {"assay": "Cytotoxic Profiling in NIH 3T3 Cell Line of Diverse Libraries Using Quantitative High-Throughput Screening; note: nearly all actives have a fitted effect of over 55% in size; note: potency is the fitted concentration of half-maximal effect; for activity change, negative = cytotoxicity: % is set by controls: 0 for no effect and ±100 for the full control effect", "details": "NIH 3T3 viability, CellTiter-Glo ATP luminescence, 48-72 h; series mostly up to 96.7 µM; activity change, negative = cytotoxicity: at the top concentration", "how_it_was_run": "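First NIH 3T3 cells are plated at 400 cells/well; next compound is pinned in; then plates incubate 48 or 72 hr at 37 °C; finally CellTiter-Glo is added and luminescence read after 10 min.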", "values": [
      {"compound": "O=C(c1ccc(Cl)cc1)N1CCCN(CCn2nc3n(c2=O)CCCC3)CC1", "activity change, negative = cytotoxicity": "-29.3%"},
      {"compound": "C=CCNC(=O)c1ccc2ccnn2c1", "activity change, negative = cytotoxicity": "-2.27% [at 174 µM]"},
      {"compound": "c1cncc(-c2noc(C3CCCN(Cc4cc5n(n4)CCNC5)C3)n2)c1", "note": "(stereo not drawn)", "activity change, negative = cytotoxicity": "1.2%"},
      {"compound": "Cc1nn2c(c1-c1ccnn1C(C)C)N(CC1CCOCC1)CCC2", "Potency": "31.6 µM (active)"},
      {"compound": "O=c1[nH]c(C2CCCN([S+](=O)([O-])c3cccc(C(F)(F)F)c3)C2)nn1-c1ccc(F)cc1", "note": "(stereo not drawn)", "activity change, negative = cytotoxicity": "-13.8%"},
      {"compound": "Fc1cccc(-c2ncc[nH]2)c1", "activity change, negative = cytotoxicity": "-21.4% [at 230 µM]"},
      {"compound": "O=C(NCCc1ccccc1)c1ccc2c(c1)OCCN(CCC(F)(F)F)C2", "activity change, negative = cytotoxicity": "-8.88% [at 138 µM]"},
      {"compound": "O=C(Nc1cccc(Cl)c1)c1cnc2c(c1)N(C(=O)CCc1ccccc1)CCC2", "activity change, negative = cytotoxicity": "-20% [at 138 µM]"},
      {"compound": "Cc1noc([C@@H]2CN(S(=O)(=O)c3cccs3)C[C@H]2C(N)=O)n1", "activity change, negative = cytotoxicity": "-16.9%"},
      {"compound": "COc1ccc(C(=O)NCc2nnc3cc(-c4nc(C)no4)ccn23)cc1", "activity change, negative = cytotoxicity": "-12.2%"},
      {"compound": "CCn1nccc1C(=O)N1CCCCCC1c1nc(C2CC2)no1", "note": "(stereo not drawn)", "activity change, negative = cytotoxicity": "-20.5%"},
      {"compound": "CN(C)Cc1cn(C[C@H]2C[C@@H](NS(=O)(=O)c3ccccc3)[C@H](O)[C@@H]2O)nn1", "activity change, negative = cytotoxicity": "-5.32% [at 174 µM]"},
      {"compound": "COCCNc1ncnc2c1CN(C1CCCNCC1)C(=O)CN2C", "note": "(stereo not drawn)", "activity change, negative = cytotoxicity": "-32%"},
      {"compound": "COc1ccc(NC(=O)O[C@@H]2CO[C@H]3[C@@H]2OC[C@@H]3NC(=S)Nc2cccc3ccccc23)cc1", "activity change, negative = cytotoxicity": "-30.5%"},
      {"compound": "CCOc1cc(C(=O)N2CCCN(c3cc(-c4ccccc4)[nH]n3)CC2)cc(OCC)c1OCC", "activity change, negative = cytotoxicity": "-8.89%"},
      {"compound": "O=C(NC1CCOC1)c1ccc2oc(-c3ccc(C(F)(F)F)cc3)nc2c1", "note": "(stereo not drawn)", "activity change, negative = cytotoxicity": "-13.7%"},
      {"compound": "O=C(NC[C@H]1O[C@H](Cc2cc(-c3ccccc3)on2)CC[C@@H]1O)C1CCC1", "activity change, negative = cytotoxicity": "-24.2% [at 174 µM]"},
      {"compound": "O=C(NCc1ccc(F)cc1F)c1nnn2c1COC(c1ccc(Br)cc1)C2", "note": "(stereo not drawn)", "activity change, negative = cytotoxicity": "-20.1%"},
      {"compound": "CNC(=O)[C@@H](c1ccccc1F)N1CCC[C@H]1C(=O)NCCOC", "activity change, negative = cytotoxicity": "-12.7% [at 174 µM]"},
      {"compound": "O=C(Cc1ccc(F)cc1)NC1CCN(c2cn[nH]c(=O)c2)CC1", "outcome": "inactive"},
      {"compound": "O=C(NCCC1COc2ccccc2O1)c1ccc(N2CCCOCC2)nc1", "note": "(stereo not drawn)", "activity change, negative = cytotoxicity": "-4.44%"},
      {"compound": "CCOC(=O)C1=CN(CC(=O)NCCc2ccc(Cl)cc2)S(=O)(=O)N=C1C", "activity change, negative = cytotoxicity": "-14.8%"},
      {"compound": "O=C(Cc1ccc(F)cc1)N1CCOCC2(CN(Cc3ccccc3)C2)C1", "Potency": "35.5 µM (active)"},
      {"compound": "CCCc1nc(NCC(c2ccccn2)N2CCOCC2)c2cnn(C)c2n1", "note": "(stereo not drawn)", "activity change, negative = cytotoxicity": "-21.1%"},
      {"compound": "COC(=O)CNC(=O)C1CCN(Cc2ccccc2-c2ccccc2F)CC1", "activity change, negative = cytotoxicity": "-18.2%"},
      {"compound": "O=C(NC1CCCN(Cc2ccc(-c3cncnc3)cc2)C1)C1CCCC1", "note": "(stereo not drawn)", "activity change, negative = cytotoxicity": "-24.3%"},
      {"compound": "O=C(Cc1cccc(Cl)c1)N1CCC(c2nn(-c3ccc(Cl)cc3)c(=O)[nH]2)CC1", "Potency": "44.7 µM (active)"},
      {"compound": "CN(c1ccccc1)c1cc(=O)c2ccnc(-c3ccc(CO)cc3)c2o1", "Potency": "8.91 µM (active)"}
    ]}
  ]
}
